Reference: the supplement of paper PMC6555819

Columns and labels:
Test in all cases: PBM binding z-score (relative to random genomic background probes); higher = stronger binding; sequences stand for … in GC…GCGATTGACAGCGTAGAATGAAGG
[1] = system: RARb homodimer (NR concentration 270 nM)
Procedure, shortened: (§1)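 Binding buffer was PBS pH 7.4 with 2% milk, 0.02% Triton X-100, 1 mM DTT, 0.2 mg/mL BSA and 0.4 mg/ml salmon testes DNA. In it, ligand-free nuclear receptor dimers were incubated 1 h on custom Agilent 4×180K protein-binding microarrays carrying double-stranded probes. Antibodies against each partner (one per run) detected binding, and z-scores were calculated against random background probes after regression normalization of scanned fluorescence.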

[2] = system: RARg:RXRa (NR concentration 270 nM, RXRa partner concentration 90 nM)
Procedure, shortened: as §1

[3] = system: RARg homodimer (NR concentration 270 nM)
Procedure, shortened: as §1

[4] = system: RXRa DBDmut IVT, anti-RXR (DBD mutation: RXRa K156A/R161A, NR concentration 90 nM)
Procedure, shortened: as §1

[5] = system: RXRa homodimer (NR concentration 180 nM)
Procedure, shortened: as §1

[6] = system: THRa:RXRa (NR concentration 90 nM, RXRa partner concentration 90 nM)
Procedure, shortened: as §1

[7] = system: THRa homodimer (NR concentration 90 nM)
Procedure, shortened: as §1

[8] = system: VDR homodimer (NR concentration 270 nM)
Procedure, shortened: as §1

Sequence | PBM binding z-score [1] | PBM binding z-score [2] | PBM binding z-score [3] | PBM binding z-score [4] | PBM binding z-score [5] | PBM binding z-score [6] | PBM binding z-score [7] | PBM binding z-score [8]
TCTTGTAGATCAAGCAGGTTATGAAAGCCTGAGT | -0.0622 | 0.0667 | -0.307 | 0.366 | 0.465 | 0.302 | -0.815 | -0.186
TCTTGTAGATCAACAGGAGGTTAAAAAAGATCGA | 0.404 | 0.947 | 0.461 | 0.247 | 0.896 | 0.886 | -0.654 | 0.215
TTATCAAGGTGAAGGTCGTTGATCCCTCTGTAGA | 1.82 | 1.55 | 1.33 | 0.598 | 1.89 | 2.68 | 1.3 | 1.23
CGAAATAGGTCATTGACAGGACAGTGAATAGTAA | 3.34 | 5.81 | 4.98 | 2.23 | 4.21 | 3.01 | 0.329 | 1.15
CCTACTGGGCCAAAGGTCATTGTTTCCAATGCTC | 4.48 | 5.41 | 3.97 | 1.26 | 5.82 | 3.29 | 0.832 | 2.26
ACAGACAGGTGAGTGAAGGTGACTCAGCTGGACG | 0.821 | 0.36 | 0.791 | -0.543 | 0.523 | 2 | -0.223 | -0.311
TTACCAAGGTGAAGGTCGTTGAGCCCTCTGTAGA | 1.79 | 1.3 | 1.08 | 0.1 | 1.59 | 2.14 | 0.652 | 0.688
GCTTACGGGTTAAAGGTTATAGCATGAATAGAAT | 1.74 | 3.66 | 1.37 | 0.714 | 6.82 | 2.8 | 0.253 | 0.558
CAAACTAGGTGACCGGAAGGTCAAAGTCCGCATG | 4.4 | 5.38 | 3.94 | 0.562 | 3.89 | 3.57 | 1.86 | 2.49
ATCGAAAGGTCTTGAGGTGAGTATACAGAAAGGC | 1.41 | 1.77 | 1.87 | -0.483 | 1.48 | 2.34 | 1.21 | -0.0653
CGAACTAGGTCAGAACAGGAGAGTGAAGGATGAT | 1.69 | 2.51 | 3.2 | 0.692 | 1.23 | 1.72 | 0.0817 | 0.129
ACTAGCAGGCGAAGGGTCACTCAAGATTAGTCCG | 3.34 | 3.45 | 3.42 | 0.405 | 3.49 | 2.32 | -0.224 | 0.989
CGTCCAAGGTAAGCAGGTCAGTGAAAGCGACGTG | 2.25 | 1.08 | 1.44 | -0.436 | 0.485 | 1.7 | 0.269 | -0.407
CGTCAAAGTTCAAGGTAAGGTAACAGAAAGCAGC | 3.86 | 5.71 | 5.4 | 4.12 | 4.23 | 4.38 | 1.85 | 2.9
CTCGAAAGGTCGTGCTCAGTTGAGTATACCAAAC | 2.57 | 4.35 | 3.63 | 1.71 | 4.77 | 2.66 | 0.251 | 0.971
GCTAGCAGGCCAGTTGGGTCACTCAATGACGGGC | 1.76 | 0.797 | 0.963 | -1.01 | 0.522 | 1.45 | 0.0151 | -0.361
CCTATTTGGTCAAGGTCACACACGCTATAGGTAC | 4.51 | 4.63 | 4.57 | 2.35 | 4.55 | 4.2 | 4.49 | 3.03
CCTAGCAGGCCAGGGTCACTCAAGCATTTCGCTT | 2.82 | 3.21 | 2.84 | 0.493 | 3.9 | 2.92 | 1.2 | 1.25
CCGACTGGGGCAGAATGGTTACCATACCATCCGG | -0.435 | 0.00778 | 0.0342 | -0.908 | -0.122 | -0.891 | -0.862 | -0.629

Sequence | PBM binding z-score [1] | PBM binding z-score [2] | PBM binding z-score [3] | PBM binding z-score [4] | PBM binding z-score [5] | PBM binding z-score [6] | PBM binding z-score [7] | PBM binding z-score [8]
CAAACTAGGTCAAGAGGTCAATGTCCGCTTCCCG | 5.98 | 7.68 | 7.46 | 2.81 | 7.85 | 4.21 | 2.55 | 4.02
TCACATAGGTAAATGCTAGGTGAAAGTCCGATCT | 0.255 | 0.301 | 0.189 | 1.17 | 0.654 | 1.31 | 0.359 | -0.199
TCTTGTAGATCAGCACGTTAAGAAAGCTGGCCAA | -0.823 | -0.246 | -0.479 | 0.626 | -0.185 | -0.261 | -0.422 | -0.0275
TCTTGTAGATCAATAGAGGGTAAGAAAGTGCGCT | 0.255 | 0.119 | 0.175 | 1.1 | 0.491 | 0.828 | -0.673 | 0.445
TCTATTAGTTGATGGGCAACCGACGAGTCCGTTT | -0.181 | -0.125 | -0.0889 | 1.49 | 0.101 | -0.425 | 0.00181 | 0.831
CCTAGTTGGTCAGGAGGTCAGACACCGGATATGA | 3.57 | 3.8 | 3.09 | 0.173 | 2.74 | 2.43 | 1.11 | 1.42
GGTAGCAGGCCATTTGGGTCACTCAATGACGGGC | 2.01 | 1.27 | 1.83 | -0.513 | 0.775 | 1.84 | 0.696 | 0.494
CCAGACAGGTGAAAGGTAGCTCAGTCTGGTACGC | 0.293 | 0.352 | 0.242 | -0.0776 | 1.07 | 0.0213 | -0.421 | 0.118
GCTTATAGGTAATACAAGGTGAAAGTCCGATTGT | 1.05 | 0.63 | 0.649 | 0.59 | 0.772 | 4.28 | 1.16 | 0.227
CGAACTAGGGCATCCAGGACAGTGAATACATTGA | 0.585 | 0.674 | 1.17 | 0.66 | 0.135 | 1.61 | 0.745 | 0.366
CTACCAAGGTGAACATGGTCGTTGATTACTATTC | 1.25 | 1.06 | 1.14 | 0.571 | 0.87 | 2.25 | 1.03 | -0.0794
TCTTGTAGATCAACAGGGGGTTAAGAAAGATCGA | 1.32 | 1.91 | 0.92 | 1.89 | 1.93 | 1.86 | 0.559 | 0.493
ATCTCTAGATAACCAAGTTCAGTGAATGCCGAAC | 1.07 | 0.446 | 0.535 | 0.852 | 0.659 | 0.42 | 0.172 | 2.11
TCTTGTAGATCAAAGGTTAAGAACGCCGAAGCCT | 1.51 | 1.82 | 0.951 | 0.794 | 3.38 | 1.53 | -0.428 | 0.13
CCTCGGAGGACCACAGGAGGTCAGAGCTGCCAGA | 3.17 | 2.2 | 2.01 | -0.446 | 1.85 | 2.76 | 0.73 | 0.746
CTCGACAGGTCGTGCTCAGGTGAGTATACCAAAC | 1.11 | 2.21 | 1.33 | 0.53 | 1.3 | 3.08 | 0.709 | 0.293
TAGCCTAGGTCATCGGGCCAGTATAGTACGCATC | 3.22 | 4.32 | 4.38 | 0.957 | 3.29 | 2.96 | 1.16 | 0.811
TCTGCTACGTCAGTTGGTCAGCTAACGAGCTGCC | -0.763 | -0.688 | -0.884 | 0.0505 | -0.761 | -1.71 | -0.995 | -1.44
CAATCTAGGTCACCGGAAGGTCAAAGTCCGCATG | 5.77 | 8.45 | 7.81 | 1.98 | 7.46 | 4.59 | 3.62 | 4.12

Sequence | PBM binding z-score [1] | PBM binding z-score [2] | PBM binding z-score [3] | PBM binding z-score [4] | PBM binding z-score [5] | PBM binding z-score [6] | PBM binding z-score [7] | PBM binding z-score [8]
CCTTACGGGTCAAGGTTATAGCACGGGTGGTACG | 3.41 | 5 | 5.02 | 0.875 | 5.55 | 3.02 | 0.771 | 1.46
CCGAGCAGGCCAATCTGGGTCACTCAAGGCTTGA | 2.28 | 1.25 | 1.68 | 0.0945 | 1.15 | 3.72 | 0.404 | 0.347
TCTTGTAGATGAATAGAGGTTAAGAAAGTGCGCT | 1.19 | 0.961 | 0.531 | 1.66 | 1.68 | 1.72 | 0.0374 | 0.264
TAGCCTTGGTCATGCGGGCCAGTATAGTGTCGGC | -0.234 | -0.0381 | 0.129 | -1.52 | -0.29 | -0.715 | -0.902 | -0.904
TCTGCTAGGTGAACGATGGTCAGCTAATCTGCTA | 0.159 | 0.144 | 0.337 | -0.282 | 0.0585 | 0.529 | -0.885 | -0.782
GCTACAGGGTCAGCTAGAGGCCAGAGTATGGAAA | 3.3 | 6.74 | 5.02 | 1.48 | 4.32 | 3.23 | 0.349 | 0.386
TCTATTAGTTGATTACGGCAACCGAAACAGCGGA | -0.0417 | 0.252 | 0.426 | 1.38 | 0.521 | 0.122 | 0.312 | 0.575
TCACATAGGTAAAAGGTGAAAGTCGGTGTGGTAA | 1.98 | 2.02 | 0.992 | 1.3 | 3.3 | 1.72 | 0.0653 | -0.0676
CCTACTGGGCCATTCAGAGGCCATTGATCATATG | 0.918 | 0.62 | 0.424 | -0.152 | -0.147 | 0.255 | -0.212 | -0.0106
TGAATGAGGTTATAAGATCAGGGACCGTTGCAAA | 0.518 | 1.43 | 0.648 | 0.574 | 1.83 | 1.75 | 0.103 | 0.401
TGATTGAGGTTATAAGATCAGGGAACGTTGCAAA | 0.293 | 1.55 | 1.13 | 0.404 | 2.06 | 1.68 | 0.31 | 0.65
CGAACTAGGTCATAGACAGGACAGTGAATAGTAA | 2.43 | 4.2 | 4.11 | 1.6 | 3.32 | 2.62 | 0.586 | 0.676
TGAATGAGGTTAAAGATCAGGTAACGTGGCGTCG | 0.893 | 2.55 | 1.38 | 0.98 | 3.9 | 3.29 | 1.42 | 0.674
GTACCAAGGTGAATAGGTCGTTAATGAGTAGGCG | 1.88 | 2.4 | 1.37 | -0.112 | 1.7 | 1.7 | 0.636 | 0.459
CCGACTGGGCCAAAGGTCATTGATTCCAATGCTC | 4.58 | 5.54 | 4.4 | 1.57 | 5.7 | 3.21 | 0.644 | 2.4
TGAATGGGGTTAAAGATCAGGGAACGTGGCGTCG | 1.49 | 3.19 | 1.53 | 1.95 | 6 | 2.88 | 1.23 | 1.58
CCTAGAAGGCCAGGGTCACTCAAGCATTTCGCTT | 3.02 | 3.47 | 3.15 | 0.637 | 3.9 | 2.96 | 1.16 | 2.13
CCTGGTTGGTCAAGGTCACACACGCTATAGGTAC | 4.45 | 4.58 | 4.71 | 1.46 | 4.69 | 4.36 | 4.54 | 3.51
CCTCGGAGGACATAAGGTCAGAGCTGTCCGCTTT | 3.89 | 3.93 | 3.55 | 0.965 | 2.31 | 3.91 | 2.81 | 1.01
